Screening results (PubChem)
D2 antagonist – HTS Assay for Allosteric Antagonists of the Human D2 Dopamine Receptor: Primary Screen for Antagonists | AID 485344, 2010 | inhibition, % at 10 µM | HEK293 TREx D2 cells, calcium flux, dopamine EC80 | actives 2% (n = 340,000) | D(2) dopamine receptor (Homo sapiens), P14416; in the data active means inhibition above about 30%; inactive means below that, where a call was filed; further: 0% is about no effect
Target sequence (P14416 whole entry, looked up): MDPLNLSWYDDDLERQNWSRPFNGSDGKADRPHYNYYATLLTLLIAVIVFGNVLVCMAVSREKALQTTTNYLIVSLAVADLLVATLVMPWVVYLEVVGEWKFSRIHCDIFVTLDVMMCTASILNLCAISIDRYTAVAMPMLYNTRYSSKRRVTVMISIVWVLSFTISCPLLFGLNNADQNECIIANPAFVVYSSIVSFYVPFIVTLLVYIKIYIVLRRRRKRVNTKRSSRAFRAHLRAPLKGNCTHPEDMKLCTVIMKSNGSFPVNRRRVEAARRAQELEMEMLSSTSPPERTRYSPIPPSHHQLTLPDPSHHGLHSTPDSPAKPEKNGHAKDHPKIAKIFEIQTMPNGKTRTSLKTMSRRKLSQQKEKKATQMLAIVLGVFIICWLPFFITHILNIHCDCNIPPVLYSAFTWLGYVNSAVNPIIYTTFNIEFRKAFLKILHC
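Dopamine at EC80 is the agonist stimulus; test compounds precede it by 180 s. Calcium flux read kinetically in a force-coupled, inducible HEK293 T-REx D2 cell line.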
D2 PAM-1 – Beta-Arrestin HTS for Positive Allosteric Modulators of the Human D2 Dopamine Receptor: Potentiators. D(2) dopamine receptor (Homo sapiens), P14416. DiscoveRx D2 beta-arrestin cells, luminescence, 90 min; 100% = 57 uM dopamine signal. potentiation, % (concentration not given with the values). actives 0.23% (n = 360,000); in the data active means potentiation above about 50%; inconclusive means mostly about 30% to 49%
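PathHunter beta-arrestin assay in DiscoveRx D2 cells. Compounds were added with an EC20 of dopamine (50 nM final) for 90 min at 37 deg C. Luminescence was read 1 h after detection reagent, with 57 uM dopamine as the EC100 control.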
D2 ag-1 – Beta-Arrestin HTS for Positive Allosteric Modulators of the Human D2 Dopamine Receptor: Agonists; actives 0.084% (n = 360,000); DiscoveRx PathHunter D2 beta-arrestin, luminescence, 90 min; 100% = 57 uM dopamine signal; activation, % (test concentration not listed); in the data active means activation above about 40%; inconclusive means between about 15% and that limit
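Agonist mode: compounds alone added to overnight-plated D2 PathHunter cells for 90 min at 37 C, with 57 uM final dopamine (EC100) defining full response. Beta-arrestin recruitment detected by chemiluminescent reagent, read after 1 h at ambient temperature.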
D2 PAM-2 – HTS Assay for Positive Allosteric Modulators of the Human D2 Dopamine Receptor: Primary Screen for Potentiators; D(2) dopamine receptor (Homo sapiens), P14416; HEK293 T-REx D2, calcium flux, EC20 dopamine potentiation; potentiation, % at 10 µM; actives 0.34% (n = 340,000); AID 485347, 2010;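 active means potentiation over 3 SD above the plate norm, cut at about 30% in these data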; further: 0% is about no effect
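Cells plated with tetracycline inducer and held overnight at 30 C; calcium dye loaded 30–90 min at room temperature; baseline taken, compound added and read 180 s; EC20 dopamine then added and read 180 s.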
D2 ag-2 – HTS Assay for Allosteric Agonists of the Human D2 Dopamine Receptor: Primary Screen for Agonists. activation, % at 2 µM. HEK293 T-REx D2 cells, calcium flux agonist mode. actives 0.53% (n = 340,000);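 active means activation over 3 SD above normal in the single-dose calcium agonist read, cut at about 30% in these data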; further: 0% is about no effect
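Calcium-flux readout, 1 cycle/sec over 180 s following compound pin transfer, in inducible HEK293 Trex D2 cells (force-coupled); dopamine controls included. Positive calcium responses during this window marked compounds as potential agonists.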
B2AR arrestin – qHTS assay of beta-arrestin-biased ligands of beta2-adrenergic receptor | Beta-2 adrenergic receptor (Homo sapiens), P07550 | beta-arrestin recruitment to beta2AR, cell-based reporter | Potency, µM (titrated, usually from 46.1 µM), for inactives: top-dose activation, actives largely listed as activators | actives 0.02% (n = 330,000);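 further: potency means the concentration at half of the fitted maximal effect; 0% = DMSO controls and full agonism = EC100 isoproterenol or metaproterenol; nearly all actives have a fitted effect of over 65% in size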
D3 ag – qHTS of D3 Dopamine Receptor Agonist: D3 Dopamine Receptor B-arrestin Agonist Confirmatory Assay; DiscoveRx D3 beta-arrestin cells, luminescence, 90 min; Potency, µM (titrated, usually from 76.9 µM), for the others: at the top dose activation, hits mostly activators; shares compounds with D2 ag-2; actives 4% (n = 2,300);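 further: potency means the concentration at half of the fitted maximal effect; 100% = dopamine control response; nearly all actives have a fitted effect of over 70% in size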
D2 ag-3 – qHTS of D3 Dopamine Receptor Agonist: D2 Dopamine Receptor B-arrestin Agonist Counterscreen; Potency, µM (titrated, usually from 76.9 µM), without a hit: top-dose activation, most hits filed as activators; AID 720507, 2013; DiscoveRx PathHunter D2 beta-arrestin, luminescence, 90 min; response scale: percent relative to full dopamine signal; shares compounds with D2 ag-2; actives 5.9% (n = 2,300); further: potency means the concentration at half of the fitted maximal effect; % of control where 0% means no effect; nearly all actives have a fitted effect of over 70% in size
* = called active by the depositor; ? = inconclusive; nt = no result shown. The list is not random: actives were taken first. Their share in the collection is about 2.4%. Unless noted, the call rests on the fitted dose curve; in most records, active means well fitted activation curve with a large enough effect; inconclusive means small, poorly fitted or top-dose-only effect; inactive means flat fitted curve, though single readings scatter.

SMILES	D2 antagonist	D2 PAM-1	D2 ag-1	D2 PAM-2	D2 ag-2	B2AR arrestin	D3 ag	D2 ag-3
CCOC(=O)c1nncc(-c2ccccc2)n1	2.3	-4.6	-2.3	15.6	0.2	0.3%	-2.7%	-2.7%
O=C1CSC(c2ccccc2[N+](=O)[O-])N1c1cccc(F)c1 (centres undefined)	-11.3	-20.7	-2.3	-3.8	-1.4	-0.3%	nt	nt
Cc1cccnc1NS(=O)(=O)c1ccccc1	nt	-5.5	-1.7	nt	nt	nt	nt	nt
COc1ccc(C2Nc3ccccc3NC3=C2C(=O)CC(C)(C)C3)cc1OC (centres undefined)	37.9*	-5.6	7.9	-3.7	0.3	-0.4%	-0.5%	-1.1%
Cc1ccc(S(=O)(=O)N2CCCC2CNC(=O)C(=O)NC2CC2)cc1 (centres undefined)	7.0	2.3	1.1	-10.6	34.5*	-1.9%	0.9%	-2.5%
CC(C)(C)OC(=O)N1CCC(NC(=O)c2[nH]cnc2C(=O)Nc2cccc(Cl)c2)CC1	3.0	-5.4	-1.8	8.0	0.1	0.1%	nt	nt
O=C(C1CC1)N1CCc2cc(Br)cc(S(=O)(=O)N3CCOCC3)c21	nt	24.9	0.1	nt	nt	-0.2%	nt	nt
Cc1ccc(/C=C2/NC(=O)N(Cc3ccccc3F)C2=O)s1	20.7	-4.0	-0.7	-3.8	6.9	-0.1%	-4.4%	-0.4%
O=C(NCc1ccc2c(c1)OCO2)c1nc(Cn2cc(Br)cn2)no1	nt	-4.4	2.1	nt	nt	-0.5%	-0.8%	-2.6%
O=C1CC(N2CCN(Cc3ccc4c(c3)OCO4)CC2)C(=O)N1Cc1ccc(N2CCCC2=O)cc1 (centres undefined)	21.1	-16.8	-3.5	-16.0	54.0*	-0.4%	-8.6%	12.4%
COc1ccc(NS(=O)(=O)c2cc(C(=O)N3CCC3)ccc2C)cc1	28.9	-3.7	9.7	-11.9	25.0	0.0%	-2.9%	9.3%
N#CC1=C(N)NC(SCC(=O)Nc2ccc(Br)cc2)=C(C#N)C12CCCCC2	-40.8	-36.2	-0.8	-17.6	75.4*	0.1%	7.4%	8.0%
COc1ccc(Cc2nnc(NC(=O)Nc3ccccc3F)s2)cc1	-20.7	0.9	-0.9	7.9	-0.2	-0.2%	nt	nt
COc1cccc(CC(=O)OCc2csc(CC(=O)Nc3ccccc3C)n2)c1	15.8	12.3	-1.0	-2.1	0.6	-0.1%	-0.6%	-3.0%
CCCCNc1nc(CC(C)=O)ns1	30.2*	2.1	-3.7	-18.4	50.2*	0.1%	-6.9%	-1.6%
CC1CCC(NC(=O)CSc2nncs2)CC1 (centres undefined)	3.6	3.2	-1.6	-3.0	0.1	-1.4%	nt	nt
COc1ccc(-c2cc(C)no2)cc1S(=O)(=O)N1CCCCC1	-0.4	-5.2	2.7	-4.7	-0.4	-0.2%	nt	nt
Cc1cc(=O)[nH]c(N2CCN(Cc3ccccc3)CC2)n1	-16.1	-0.3	6.1	-13.6	39.7*	0.0%	-12.1%	8.6%
Cc1ccc(NC(=O)C2CCCN(c3cnccn3)C2)cc1Cl (centres undefined)	nt	nt	nt	-9.0	-1.3	nt	nt	nt
CC(OC(=O)/C=C/c1ccco1)C(=O)NC1CCCCC1C (centres undefined)	4.6	-1.2	-1.2	10.7	-0.2	-0.3%	-2.1%	-3.5%
O=C(Cn1c(=O)c2c(ncn2Cc2ccccc2)n(Cc2ccccc2)c1=O)NC1CC1	-7.7	-2.7	-4.5	2.2	0.7	-0.1%	nt	nt
CNc1nc(CC(C)=O)ns1	-5.7	-8.9	-1.4	20.7	-0.4	-0.2%	nt	nt
O=c1c(CN2CCN(Cc3ccccc3F)C(CCO)C2)coc2ccccc12 (centres undefined)	-19.0	-11.2	3.3	0.6	9.4	0.6%	nt	nt
COc1ccccc1CC(NC(C)=O)C(=O)N1CCN(C(=O)c2cccs2)CC1 (centres undefined)	-6.3	-7.4	-1.9	-10.2	7.2	-0.3%	nt	nt
COc1ccccc1OC(=O)CCN1c2ccccc2Sc2ccccc21	-2.8	6.6	1.6	1.0	-0.7	-0.3%	nt	nt
SMILES	D2 antagonist	D2 PAM-1	D2 ag-1	D2 PAM-2	D2 ag-2	B2AR arrestin	D3 ag	D2 ag-3
O=C1CC(c2nc3ccccc3[nH]2)CN1c1ccccc1F (centres undefined)	6.4	-2.3	-5.4	-0.2	-0.2	-0.7%	nt	nt
CCN(c1cccc(C)c1)S(=O)(=O)c1ccc2c(c1)N(C(C)=O)CCS2	-3.3	-9.0	-0.7	8.0	-1.2	0.1%	nt	nt
Cc1cccc(/C=N/NC(=O)NC2CCCCC2)c1	26.0	-7.3	-6.4	-10.4	3.3	-2.6%	-2.5%	-2.8%
CCOC(=O)c1c(C)[nH]c(C)c1C(=O)COC(=O)c1cc2ccccc2cc1O	-10.3	-3.0	-0.1	-2.4	0.0	0.3%	nt	nt
Clc1ccc(CN2CCN(c3ncccn3)CC2)cc1Cl	77.0*	19.6	65.1*	-34.6	79.7*	-0.4%	?	14.1µM*
C[C@@H]1CCCCCCCCC(=O)OCCN1C(=O)OC(C)(C)C	12.6	0.1	-1.1	-3.9	0.9	-0.6%	2.5%	2.0%
CC1=C/C(=C\C=C(C#N)C#N)N(C)c2ccccc21	-21.3	-4.4	-2.6	-12.2	31.8*	0.0%	-26.3%	-7.7%
COc1ccc(-c2noc(CN3CCN(C(=O)c4cccs4)CC3)n2)c(OC)c1OC	-2.6	-6.1	-9.4	-13.3	28.8	-0.1%	1.2%	4.7%
Cc1cc(C)nc(N2CCC(C(=O)NCc3cccs3)CC2)n1	-8.3	-4.7	-2.4	-5.7	31.4*	-0.8%	-0.7%	-6.0%
CCOc1ccccc1-n1nnnc1SCC(=O)NC(=O)Cc1ccccc1	-11.8	-20.4	-6.2	-13.7	-1.0	-0.3%	-3.1%	-1.3%
